# Measured values published in PubChem BioAssay (EPA / NIEHS).
# Active and inactive are the calls of the source. The calls were made as follows: active = hit-call score of the fitted dose curve at least 0.9, where 1 is the maximum; inactive = score below 0.9.
# Test: ATG_TAL_CIS: Attagene CIS-FACTORIAL HepG2 Assay for human TAL Basal Promoter (AID 2282966)
# Conditions: HepG2 Attagene cis-factorial TAL promoter reporter; actives raise or lower the signal
# Experimental: ATG_CIS is a cell-based, multiplexed-readout assay that uses HepG2, a human liver cell line, with measurements taken at 24 hours after chemical dosing in a 24-well plate.ATG_TAL_CIS is one of 52 assay component(s) measured or calculated from the ATG_CIS assay. It is designed to make measurements of mRNA induction, a form of inducible reporter, as detected with fluorescence intensity signals by Reverse transcription polymerase chain reaction (RT-PCR) and Capillary electrophoresis technology.Data from the assay component ATG_TAL_CIS was analyzed into 1 assay endpoint. This assay endpoint, ATG_TAL_CIS, was analyzed with bidirectional fitting relative to DMSO as the negative control and baseline of activity. Using a type of inducible reporter, measures of mRNA for gain or loss-of-signal activity can be used to understand the background control at the transcription factor-level as they relate to the gene . Furthermore, this assay endpoint can be referred to as a secondary readout, because this assay has produced multiple assay endpoints where this one serves a background control function. To generalize the intended target to other relatable targets, this assay endpoint is annotated to the background measurement intended target family, where the subfamily is internal marker.
# Human liver HepG2 cells are transiently transfected with multiple reporter transcription units (MRTUs) in 6-well plates using FuGene 6 reagent (Roche; 3 ml FuGene/1 mg DNA). The MRTU constructs are regulated by a cis-regulating element (promoter). […] A major difference between the CIS and TRANS system is that in CIS activities of endogenous TFs are measured, whereas the TRANS assay evaluates changes in activities of exogenous, chimeric NR-Gal4 proteins. […] At the end of 24 hour incubation, total RNA was isolated using TriZol reagent (Invitrogen). The isolated RNA is then reverse-transcribed using oligo(dT) primer and Mo-MLV reverse transcriptase (Invitrogen) with DNAse I (Ambion) treatment for 30 min. The one-tenth of the produced cDNA was amplified by PCR using Taq DNA polymerase (Invitrogen) and two reporter sequence-specific primers. The PCR products were fluorescently labeled by primer extension with 6-arboxyfluorescein (6-FAM) 5'-labeled reporter sequence-specific primer (2 min at 95 C, 20 s at 68 C and 10 min at 72 C) and these products were digested with 5U of HpaI (New England Biolabs) for 2h at 37 C. The fragments were purified using Qiaquick PCR columns (Qiagen), analyzed on an ABI 3130xL genetic analyzer (Applied Biosystems) with peak positions identified by using a set of X-rhodamine (ROX)-labeled MapMarker1000 molecular weight standards (BioVentures). The raw capillary electrophoresis data was processed using Attagraph software (Attagene).
Structure (SMILES),outcome,AC50
CCCCCCCC(C)=O,inactive,–
CC1=NC(C)OC1C (stereo not given),inactive,–
O=c1c2ccccc2oc2ccccc12,inactive,–
CCOC(=O)Cc1cccc2ccccc12,inactive,–
C=CC(C)(CCC=C(C)C)OC(=O)CC(C)C (stereo not given),inactive,–
c1ccc(CNCc2ccccc2)cc1,inactive,–
C=C(C)C(=O)OCC(C)C,inactive,–
CC(=O)Nc1ccc2c(c1)Cc1cc(NC(C)=O)ccc1-2,inactive,–
CCCCCCCC[N+](C)(CCCCCCCC)CCCCCCCC,inactive,–
CCCCCC/C=C\CCCCCCCC(=O)O,inactive,–
CCCCCCCCC(=O)OCC,inactive,–
O=C(Oc1ccccc1)c1ccc2ccccc2c1O,inactive,–
O=CN1CCCCC1,inactive,–
O=CC1CC1,inactive,–
CCOC(=O)c1ccccc1C(=C1C=C(Br)C(=O)C(Br)=C1)c1cc(Br)c(O)c(Br)c1,inactive,–
Oc1ccc(Cl)cc1Cc1cc(Cl)ccc1O,inactive,–
CC1=NN(c2cc(S(=O)(=O)O)ccc2Cl)C(=O)C1N=Nc1ccccc1 (stereo not given),inactive,–
Nc1ccc(Cl)cc1Cl,inactive,–
c1ccc(-c2ccccn2)nc1,inactive,–
C=CC(=O)OCCOC(=O)C=C,inactive,–

Structure (SMILES),outcome,AC50
C=C(C)CCO,inactive,–
C=CCCCCCCCCC(=O)OCCCC,inactive,–
C=C[C@](C)(O)CC[C@@H]1[C@@]2(C)CCCC(C)(C)[C@@H]2CC[C@@]1(C)O,inactive,–
Nc1cccc(C(F)(F)F)c1,inactive,–
[Cl][Bi]([Cl])([c]1ccccc1)([c]1ccccc1)[c]1ccccc1,inactive,–
CN(C)c1ccc(N=Nc2ccccc2C(=O)O)cc1,inactive,–
CCO[Si](CCCN=C=O)(OCC)OCC,inactive,–
CC1(C)O[C@@H]2C[C@H]3[C@@H]4C[C@H](F)C5=CC(=O)CC[C@]5(C)[C@H]4[C@@H](O)C[C@]3(C)[C@]2(C(=O)CO)O1,inactive,–
CCN(CCC#N)c1ccc(N=Nc2c(Cl)cc([N+](=O)[O-])cc2Cl)cc1,inactive,–
S=C(NC1CCCCC1)NC1CCCCC1,inactive,–
CCCCC(CC)COCC1CO1 (stereo not given),inactive,–
CC(=O)OCc1ccco1,inactive,–
CC(C)(C)C(=O)C=Cc1ccc(Cl)cc1,–,100 µM (active)
Clc1nc2ccccc2s1,inactive,–
COC=O,inactive,–
CC(=O)OCC(C)OC(C)=O (stereo not given),inactive,–
Nc1ccc(-c2ccc(F)cc2)cc1,inactive,–
C=C(C)[C@H]1CC=C(C)CC1,inactive,–
O=c1c2ccccc2nnn1CCl,inactive,–
CN1C(=O)N(C)C(O)C1O (stereo not given),inactive,–
